A short description of test [1]: Cell Viability - BJ (AID 421; calls by dose curve;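 note: potency is the fitted concentration of half-maximal effect; cells exposed to compound for 40 hours at 37 °C before readout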). Conditions: BJ fibroblast viability, qHTS. The method, boiled down:
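Cytotoxicity in human BJ foreskin fibroblasts is scored as loss of cellular ATP after a 40-hour exposure, measured by luciferase luminescence. Controls are DMSO and 100 uM tamoxifen.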
For orientation: qHTS replaces the single test concentration by a dilution series.

Test [2] can be described thus: Cell Viability - HepG2 (AID 433; calls by dose curve;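 note: potency is the fitted concentration of half-maximal effect; cells exposed to compound for 40 hours; potency for ATP loss meaning cytotoxicity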). Conditions: qHTS. The method, boiled down: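 ATP luminescence (CellTiter-Glo) after 40 h compound exposure, 37 °C, HepG2, 1500 cells/well, complete medium. Normalized: DMSO = basal, 100 uM tamoxifen = 100% inhibition. AC50 via standard Hill equation.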
Test [3] in a line: Cell Viability - Mesenchymal (AID 546).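 Note: cells exposed to compound for 40 hours before reading.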 Conditions: mesenchymal cells viability, qHTS; activity change, negative = cytotoxicity: at 91.7 µM (top of the series). The method, boiled down:
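Human kidney mesenchymal cells from normal renal glomeruli, 1000 cells/well, rested 5 hr at 37 °C, then treated 40 hr at 37 °C in complete medium. Cellular ATP read by CellTiter-Glo luminescence; AC50 from Hill-equation fits.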

A short description of test [4]: Cellular Toxicity (caspase-3) Jurkat (AID 655).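 Note: cells exposed to compound for 16 h at 37 °C before reading.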 Particulars: Jurkat caspase-3 activation, luminescence; caspase-3 activation: at 92.2 µM (top of the series), DMSO = 0%, tamoxifen = 100%. The method, boiled down: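 Luminescent caspase-3/7 readout (aminoluciferin substrate cleavage) in human T-cell leukemia Jurkat cells after 16 hr compound exposure. Concentration-response normalized to DMSO and 100 uM tamoxifen; AC50 by standard Hill equation.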

Test [5] in a line: Cell Viability - LYMP2-003 (AID 965).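 Note: cells exposed to compounds for 24 h before reading; 0% = DMSO only and full effect = 92 µM tetraoctylammonium bromide; nearly all actives have a fitted effect of over 50% in size.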 Conditions: LYMP2-003 lymphoblastoid cell viability; series mostly up to 92.2 µM. The method, boiled down: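 CellTiter-Glo luminescence (cellular ATP) after 24 h compound exposure at 37 C in complete medium; 2500 cells/well, 5 h settling beforehand. Concentration-response fitted to standard Hill equation for AC50. Tetraoctylammonium bromide served as positive control.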

Test [6] is described as follows: Cell Viability - LYMP2-011 (AID 969).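 Note: 0% = DMSO only and full inhibition = 92 µM tetraoctylammonium bromide; nearly all actives have a fitted effect of over 60% in size.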 Particulars: LYMP2-011 lymphoblastoid cells viability; series mostly up to 92.2 µM. The method, boiled down:
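Acute toxicity is scored as a concentration-dependent drop in intracellular ATP of a human lymphoblastoid line after 24 hr treatment. Values are AC50s modeled with the Hill equation.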

A short description of test [7]: Cell Viability - LYMP2-021 (AID 974).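 Note: compound exposure lasts 24 hours at 37 °C; % is set by controls: 0 for no effect and ±100 for the full control effect; nearly all actives have a fitted effect of over 55% in size.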 Conditions: LYMP2-021 lymphoblastoid cells viability; series mostly up to 92.2 µM. The method, boiled down: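 Concentration-response cytotoxicity in a human lymphoblastoid line: 24 hr treatment at 37 C in complete culture medium, tetraoctylammonium bromide as positive control, luminescent ATP quantitation as viability measure.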

A short description of test [8]: Cell Viability - LYMP2-023 (AID 975).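 Note: cellular ATP measured by luciferase luminescence as viability proxy; plate controls were DMSO only for no effect and 92 µM tetraoctylammonium bromide control for full effect; nearly all actives have a fitted effect of over 55% in size.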 Conditions: LYMP2-023 lymphoblastoid cell viability; series mostly up to 92.2 µM. The method, boiled down:
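Concentration-dependent drop in intracellular ATP measures acute cytotoxicity in a human lymphoblastoid line treated for 24 hours in complete culture medium. AC50 values are taken from Hill-equation fits of qHTS data.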

The nature of test [9]: Cell Viability - LYMP2-025 (AID 976).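 Note: plate controls were DMSO only for no effect and tetraoctylammonium bromide control for full effect.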 Conditions: LYMP2-025 lymphoblastoid cell viability; series mostly up to 92.2 µM. The method, boiled down:
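In qHTS format, LYMP2-025 lymphoblastoid cells in complete culture medium received compound for 24 hr; ATP-based CellTiter-Glo signal gave viability, with AC50 derived by Hill equation.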

The nature of test [10]: Cell Viability - LYMP2-002 (AID 977).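 Note: plate controls were DMSO only for no effect and 92 µM tetraoctylammonium bromide for full effect.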 Particulars: LYMP2-002 lymphoblastoid cell viability, qHTS; series mostly up to 92.2 µM. The method, boiled down:
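Human lymphoblastoid LYMP2-002 cells, 2500 per well, exposed to compounds for 24 h at 37 C in complete medium; viability read as intracellular ATP by CellTiter-Glo luminescence, AC50 from Hill fits.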

Test [11] is described as follows: Cell Viability - LYMP2-008 (AID 980). Note: % is set by controls: 0 for no effect and ±100 for the full control effect; nearly all actives have a fitted effect of over 60% in size. Conditions: LYMP2-008 lymphoblastoid cell viability, qHTS; series mostly up to 92.2 µM. The method, boiled down:
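Acute cytotoxicity is scored as concentration-dependent loss of cellular ATP in a human lymphoblastoid line after 24 hr treatment at 37 C. ATP is quantified by luciferase luminescence.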

Test [12] can be described thus: Cell Viability - LYMP2-014 (AID 983).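 Note: plate controls were DMSO only for no effect and 92 µM tetraoctylammonium bromide for full effect; nearly all actives have a fitted effect of over 50% in size.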 Particulars: LYMP2-014 lymphoblastoid cells, viability qHTS; series mostly up to 92.2 µM. The method, boiled down: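 Decrease in intracellular ATP after 24 hr treatment at 37 C, measured by luciferase luminescence, indicated cytotoxicity. Concentration-response data were fitted with the standard Hill equation to give AC50.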

Test [13] can be described thus: Cell Viability - LYMP2-016 (AID 984). Note: % is set by controls: 0 for no effect and ±100 for the full control effect; nearly all actives have a fitted effect of over 55% in size. Conditions: LYMP2-016 lymphoblastoid cell viability, qHTS; series mostly up to 92.2 µM. The method, boiled down:
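qHTS, 1536-well: 2500 LYMP2-016 cells/well, 5 hr 37 C, compound added, 24 hr 37 C, CellTiter-Glo 30 min RT, luminescence. Tetraoctylammonium bromide positive control. AC50 via Hill fit.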

Test [14] in a line: Cell Viability - LYMP2-018 (AID 985).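 Note: compound exposure lasted 24 hr at 37 °C; plate controls were DMSO only for no effect and tetraoctylammonium bromide at 92 µM for full effect; nearly all actives have a fitted effect of over 50% in size.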 Conditions: LYMP2-018 lymphoblastoid cells, viability (qHTS); series mostly up to 92.2 µM. The method, boiled down: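 Acute cytotoxicity is scored as a concentration-dependent drop in intracellular ATP after 24 hr exposure of the lymphoblastoid line in complete culture medium, measured by luciferase luminescence. Potency is expressed as AC50 from Hill modelling.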

Test [15] can be described thus: Cell Viability - LYMP2-022 (AID 987).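 Note: 0% = DMSO alone and full effect = tetraoctylammonium bromide at 92 µM; nearly all actives have a fitted effect of over 55% in size.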 Conditions: LYMP2-022 lymphoblastoid cell viability; series mostly up to 92.2 µM. The method, boiled down:
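Acute toxicity in a human lymphoblastoid line is scored as decreased intracellular ATP after 24 hr compound treatment at 37 C. ATP is measured by CellTiter-Glo luminescence; curves are fitted with the Hill equation to give AC50.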

Test [16] can be described thus: Cell Viability - LYMP2-024 (AID 988).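 Note: plate controls were DMSO only for no effect and 92 µM tetraoctylammonium bromide for full effect; nearly all actives have a fitted effect of over 60% in size.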 Particulars: LYMP2-024 lymphoblastoid cell viability; series mostly up to 92.2 µM. The method, boiled down:
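Acute toxicity is measured as concentration-dependent loss of intracellular ATP in a human lymphoblastoid line treated 24 hours at 37 C. Luciferase luminescence quantifies ATP; AC50 values come from standard Hill-equation modelling.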

Test [17] can be described thus: Cell Viability - LYMP2-026 (AID 989). Note: % is set by controls: 0 for no effect and ±100 for the full control effect; nearly all actives have a fitted effect of over 50% in size. Particulars: LYMP2-026 lymphoblastoid cell viability, qHTS; series mostly up to 92.2 µM. The method, boiled down: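 Concentration-dependent loss of intracellular ATP in human lymphoblastoid cells after 24 hr at 37 C, quantified by luciferase luminescence. AC50 derived from standard Hill equation.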
Test [18] in a line: qHTS assay for small molecule antagonists of retinoid X receptor alpha signaling (AID 588546; active = well fitted inhibition curve with a large enough effect in the signal ratio, with a control signal flat, not every such curve was filed as active; the % refers to the signal ratio;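 note: cells stimulated with 9-cis-retinoic acid as agonist; % is set by controls: 0 for no effect and ±100 for the full control effect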). Conditions: HEK293T RXRa-UAS-bla, beta-lactamase ratio, antagonist mode; measured here: W530 green channel, cytotoxicity proxy. The method, boiled down:
(§1)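 Beta-lactamase reporter inhibition, read as CCF4 fluorescence ratio (ex 405, em 460/530 nm) after 2 h at RT. HEK293T UAS-bla cells, 2500/well, were stimulated with 9-cis-RA at 500 or 100 nM final alongside test compound for 18 h at 37 C.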

Test [19] addresses Retinoic acid receptor RXR-alpha (Homo sapiens) (UniProt P19793). The description is as above. Conditions: HEK293T RXRa-UAS-bla, beta-lactamase ratio, antagonist mode. The method, boiled down:
as §1

The nature of test [20]: qHTS assay for environmental chemicals that activate the Aryl hydrocarbon Receptor (AhR) signaling pathway (AID 651777). Note: % of control where 0% means no effect; nearly all actives have a fitted effect of over 15% in size. Particulars: 1A2-DRE human hepatoma cells, luciferase, 24 h; activation: stronger effect = higher value. The method, boiled down: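 AhR activation is scored as a rise in luciferase from a stable DRE–CYP1A2 promoter construct in human hepatoma cells. Treatment lasts 24 hr at 37 C; detection uses One-Glo after 30 min at room temperature.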

From PubChem BioAssay (NCATS) come the findings set out here.

Inconclusive results are not listed. The source made the active and inactive calls. Unless noted, calls come from the whole dose curve; as a rule, active = well fitted curve in the direction sought with a large enough effect; inconclusive = small, poorly fitted or top-dose-only effect, or another doubt; inactive = no such curve, though single readings can be large; an effect the other way counts as inactive or inconclusive. A value given as a limit tells only on which side of the number the result lay.

Retinoic acid receptor RXR-alpha (Homo sapiens), sequence (P19793 whole entry, looked up): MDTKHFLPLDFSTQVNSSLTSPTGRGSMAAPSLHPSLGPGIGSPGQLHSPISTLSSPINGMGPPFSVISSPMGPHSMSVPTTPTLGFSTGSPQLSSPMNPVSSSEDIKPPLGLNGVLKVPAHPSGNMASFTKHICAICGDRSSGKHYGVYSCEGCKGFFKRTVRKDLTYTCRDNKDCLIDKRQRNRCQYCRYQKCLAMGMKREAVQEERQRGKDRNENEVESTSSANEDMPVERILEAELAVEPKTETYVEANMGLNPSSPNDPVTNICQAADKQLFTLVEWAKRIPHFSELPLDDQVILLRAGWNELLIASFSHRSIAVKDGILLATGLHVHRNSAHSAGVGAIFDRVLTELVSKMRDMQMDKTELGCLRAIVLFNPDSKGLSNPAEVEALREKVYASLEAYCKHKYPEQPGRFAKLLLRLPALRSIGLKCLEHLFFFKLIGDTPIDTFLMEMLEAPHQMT

Consider `C1CCCNCC1`, for which the Potency in test [1] and in [2] was > 92 µM (inactive) throughout. The Potency entry in test [3], in test [4], in test [5], in [6], in test [7] and in test [8] was “inactive” throughout. The Potency result in test [9], in [10], in test [11], in test [12], in test [13] and in [14] was “inactive” throughout. Further, the Potency result in [15], in [16] and in test [17] was “inactive” each time. In addition, the figures for the max response in test [18] and in test [19] were -4.82% and 5.08% (inactive), respectively. In test [20], the activation was 0.178% (inactive).

Turning to `Cc1ccc(C(=O)O)cc1[N+](=O)[O-]`, the Potency in [1] and in [2] was > 92 µM (inactive) each time. For the same compound, the Potency result in [3], in test [4], in test [5], in test [6], in [7] and in test [8] was “inactive” each time. For the same compound, the Potency entry in [9], in test [10], in [11], in [12], in test [13] and in test [14] was “inactive” in each case. For the same compound, the Potency result in [15], in [16] and in test [17] was “inactive” each time. The max response in test [18] is -6.14%; in test [19], 8.29% (inactive). For the same compound, the activation in test [20] was -0.0314% (inactive).

In the case of `Brc1ccc(-c2ccccc2)cc1`, the Potency in test [1] and in [2] was > 92 µM (inactive) throughout. The Potency entry in test [3], in test [4], in test [6], in [7], in test [8] and in test [9] was “inactive” throughout. In addition, the Potency result in [10], in [11], in [12], in test [13], in test [14] and in test [15] was “inactive” in each case. Also, the Potency entry in test [16] and in test [17] was “inactive” throughout. The activation in [20] was 11.7% (inactive).

As for `Nc1ccc(N=Nc2ccccc2)c(N)c1`, the Potency in test [1] and in [2] was > 92 µM (inactive) in each case. Besides, the Potency entry in test [4], in test [5], in test [6], in test [7], in test [8] and in [9] was “inactive” in each case. For the same compound, the Potency result in [10], in test [11], in test [12], in [13], in test [14] and in test [15] was “inactive” in each case. Moreover, the Potency entry in [16] and in test [17] was “inactive” throughout. For the same compound, the figures for the max response in test [18] and in test [19] were -9.61% and -15% (inactive), respectively.

With `C=CC1CO1` (stereo not given), the Potency in [1] and in [2] was > 92 µM (inactive) in each case. For the same compound, the Potency result in test [3], in [4], in test [5], in test [6], in test [7] and in [8] was “inactive” each time. Besides, the Potency result in test [9], in [10], in [11], in test [12], in test [13] and in [14] was “inactive” throughout. Moreover, the Potency entry in [15], in [16] and in test [17] was “inactive” in each case. Also, the max response in test [18] was -2.46%; in [19], -9.54% (inactive). For the same compound, the activation in [20] is -0.433% (inactive).

On to `CCCCCCCCC1CO1` (stereo not given), for which the Potency in test [1] and in test [2] was > 92 µM (inactive) each time. The Potency entry in test [3], in [4], in [5], in [6], in [7] and in [8] was “inactive” each time. The Potency entry in test [9], in test [10], in test [11], in test [12], in test [13] and in test [14] was “inactive” throughout. Further, the Potency result in test [15], in [16] and in [17] was “inactive” each time. For the same compound, the max response is -6.6% in [18] and -3.61% (inactive) in [19]. The activation in test [20] was 0.826% (inactive).
